Source: PubChem BioAssay (NCATS)
Inconclusive results are not listed. The source made the active and inactive calls. Unless noted, calls come from the whole dose curve; as a rule, active = well fitted curve in the direction sought with a large enough effect; inconclusive = small, poorly fitted or top-dose-only effect, or another doubt; inactive = no such curve, though single readings can be large; an effect the other way counts as inactive or inconclusive.

Experiments:
[1] = target: Guanine nucleotide-binding protein G(i) subunit alpha-1 (Homo sapiens) (UniProt P63096); assay: qHTS Assay for Inhibitors of RGS12 GoLoco Motif Activity (Green Fluorophore) (AID 879);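 note: 0% = labeled peptide with Gαi1 and full inhibition = labeled peptide alone without protein; negative values mean loss of peptide binding seen as reduced polarization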
Summary of the method: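 A drop in FITC polarization marked displacement of the FITC-tagged RGS12 GoLoco peptide (10 nM) from Gαi1 (50 nM). Compounds were incubated 10 min at room temperature in Tris pH 7.5 buffer containing 150 mM NaCl, 0.1 mM GDP and 0.05% NP40; unlabeled peptide titration served as control.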

[2] = qHTS Assay for Identification of Small Molecule Antagonists for NFkB Signaling Pathway (AID 895; active = well fitted inhibition curve with a large enough effect in the signal ratio, with a control signal flat, not every such curve was filed as active; the % refers to the signal ratio; note: % is set by controls: 0 for no effect and ±100 for the full control effect)
Summary of the method: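 Beta-lactamase reporter read-out (460 and 530 nm emission ratio, 405 nm excitation, 2 hrs substrate loading RT) after 5 hr stimulation with 10 pM TNF alpha in compound-treated NFkB-bla ME-180 cells in low-serum medium.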

[3] = qHTS Assay for Identification of Small Molecule Agonists for Thrombopoietin (TPO) Signaling Pathway (AID 917); note: % is set by controls: 0 for no effect and ±100 for the full control effect
Summary of the method: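 First, Ba/F3 cells with human TPO receptor were held overnight without IL-3. Next, compounds and TPO (26 pM final) were added. After 24 hrs at 37 C, luciferase detection reagent was added and luminescence measured following 10 min at room temperature.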

[4] = Cellular Toxicity (caspase-3) SHSY5Y (AID 657)
Summary of the method: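 SH-SY5Y human neuroblastoma cells (1500/well) were treated with compounds for 16 h at 37 °C, then Caspase-Glo 3/7 luminescence was read after 1 h at room temperature. Data normalized to DMSO and 10 uM staurosporine; AC50 from Hill fits.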

[5] = Cellular Toxicity (caspase-3) BJ (AID 658); conditions: Potency: caspase-3 activation;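 note: 0% = DMSO basal and 100% = 10 µM staurosporine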
Summary of the method: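 Caspase-Glo 3/7 luminescence, read 1 hr after reagent at room temperature, in normal BJ fibroblasts exposed 16 hours at 37 °C. AC50 values from Hill-equation concentration-response, scaled between DMSO basal and 10 uM staurosporine as 100%.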

[6] = Cellular Toxicity (caspase-3) MRC-5 (AID 659); conditions: Potency: caspase-3 activation;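 note: 0% = DMSO basal and 100% = 10 µM staurosporine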
Summary of the method: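 Luminescent Caspase-Glo 3/7 read-out (1 h, room temperature) after a 16 h, 37 °C compound exposure of MRC-5 lung fibroblasts at 1500 cells/well. Concentration-response AC50 from Hill equation; 0% DMSO, 100% 10 uM staurosporine.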

[7] = Cellular Toxicity (caspase-3) Mesangial (AID 660); conditions: Potency: caspase-3 activation;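 note: combined caspase 3 and 7 activity read by Caspase-Glo luminescence; cells exposed to compound for 16 h before the caspase read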
Summary of the method: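 AC50 values come from Hill-equation fits of caspase 3/7 activation, measured as Caspase-Glo luminescence in human glomerular mesangial cells exposed to compound for 16 h at 37 °C; 100% set by 100 uM tamoxifen.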

[8] = Cellular Toxicity (caspase-3) SK-N-SH (AID 661);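 note: 0% = DMSO basal and 100% = 10 µM staurosporine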
Summary of the method: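 Apoptosis readout in SK-N-SH neuroblastoma: Caspase-Glo 3/7 luminescence following 16 hr treatment in complete culture medium. Normalization used DMSO and 10 uM staurosporine controls.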

[9] = Cellular Toxicity (caspase-3) H-4-II-E (AID 663); conditions: H-4-II-E rat hepatoma, scaled: DMSO 0%, 100 µM tamoxifen 100%; at 92.2 µM (top of the series);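 note: cells exposed to compound for 16 hr before readout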
Summary of the method: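 Caspase 3/7 activation measured by luminescent aminoluciferin substrate cleavage after 16 hr compound treatment of H-4-II-E cells in complete medium. Increase normalized between DMSO (basal) and 100 uM tamoxifen (100%); Hill-equation AC50 from concentration-response.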

[10] = Cellular Toxicity (caspase-3) Hek293 (AID 664); conditions: HEK293 caspase-3 activation, DMSO = 0%, 100 µM tamoxifen = 100%; at 92.2 µM (top of the series);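 note: cells exposed to compound for 16 h at 37 °C before readout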
Summary of the method: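 Apoptosis readout: Caspase-Glo 3/7 signal in human HEK293 cells following 16-hour compound incubation. Responses scaled between DMSO baseline and 100 uM tamoxifen.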

[11] = Cellular Toxicity (caspase-3) N2a (AID 665);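 note: compound exposure lasted 16 h at 37 °C before readout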
Summary of the method: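 Concentration-response qHTS: compound-induced caspase-3/7 luminescence in N2a cells (16 h, 37 °C), relative to DMSO and 10 uM staurosporine controls; AC50 obtained using the standard Hill equation.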

[12] = Cellular Toxicity (caspase-3) NIH 3T3 (AID 666);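 note: 0% = DMSO basal and 100% = 100 µM tamoxifen stimulation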
Summary of the method: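 Activity: caspase-3/7 induction, NIH 3T3 cells, 16 hr treatment at 37°C, luminescent Caspase-Glo detection; AC50 via Hill equation.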

[13] = Cellular Toxicity (caspase-3) Renal Proximal Tubule (AID 667); conditions: Potency: caspase-3 activation;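 note: cells exposed to compound for 16 hours at 37 °C before detection; 0% = DMSO basal and 100% = 10 µM staurosporine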
Summary of the method: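 Primary rat proximal tubule cells, 1000/well, 5 h plating at 37 °C, then compound 16 h at 37 °C. Caspase-Glo 3/7 reagent, 1 h RT, luminescence. Normalized to DMSO (basal) and 10 uM staurosporine (100%); Hill-fit AC50.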

[14] = target: Cytochrome P450 3A4 (Homo sapiens) (UniProt P08684); assay: qHTS Assay for Activators of Cytochrome P450 3A4 (AID 885); note: nearly all actives have a fitted effect of over 65% in size
Summary of the method: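 Human CYP3A4 dealkylates Luciferin-PPXE to luciferin, which luciferase detection converts to light. Substrate was at its KM (25uM), buffer 200mM KPO4, reaction 60 min at RT.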

[15] = Confirmation and Secondary Assay for Modulators of Hemoglobin Beta Chain Splicing at IVS2 654 locus (AID 910);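 note: HeLa cells stably carrying EGFP split by mutant beta-globin IVS2-654 intron; per-well total GFP intensity by laser scanning cytometry after 2-day treatment; % of control where 0% means no effect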
Summary of the method: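 Readout: per-well total peak green fluorescence (488 nm ex, 500–520 nm em) from objects 5–250 µm, reflecting correct splicing of an EGFP-654 reporter. Compounds were applied for 2 days at 37 °C to overnight-plated HeLa EGFP-654 cells; controls were DMSO and 500 nM IVS2-654 PNA.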

[16] = target: Cytochrome P450 2C9 (Homo sapiens) (UniProt P11712); assay: qHTS Assay for Inhibitors and Substrates of Cytochrome P450 2C9 (AID 883); note: % is set by controls: 0 for no effect and ±100 for the full control effect; nearly all actives have a fitted effect of over 60% in size
Summary of the method: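 Luminescent read-out of deoxyluciferin hydroxylation, normalized to 57uM sulphaphenazole (AC100). Reaction: 10nM enzyme, 100uM Luciferin-H (equal to KM), 25mM KPO4, 10 min compound preincubation, then 60 min with NADPH regeneration, both at 37C.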

[17] = target: Cytochrome P450 3A4 (Homo sapiens) (UniProt P08684); assay: qHTS Assay for Inhibitors and Substrates of Cytochrome P450 3A4 (AID 884); note: % is set by controls: 0 for no effect and ±100 for the full control effect; nearly all actives have a fitted effect of over 50% in size
Summary of the method: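 Luminescent readout of luciferin produced by CYP3A4 (20 nM) dealkylation of Luciferin-PPXE, 25 uM (its KM). NADPH-driven reaction ran 60 min at RT after 10 min compound preincubation; data scaled to 57 uM ketoconazole as 100% inhibition.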

[18] = target: Cytochrome P450 2D6 (Homo sapiens) (UniProt P10635); assay: qHTS Assay for Inhibitors and Substrates of Cytochrome P450 2D6 (AID 891); note: nearly all actives have a fitted effect of over 60% in size; note: potency is the fitted concentration of half-maximal effect
Summary of the method: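 Luminescent read-out of luciferin formed by 5 nM human CYP2D6 demethylating 30 uM Luciferin-ME EGE (Km level) over 60 min at room temperature after NADPH regeneration addition. Data normalized to full inhibition by 1.43 uM quinidine.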

[19] = target: Cytochrome P450 2C19 (Homo sapiens) (UniProt P33261); assay: qHTS Assay for Inhibitors and Substrates of Cytochrome P450 2C19 (AID 899); note: potency is the fitted concentration of half-maximal effect; nearly all actives have a fitted effect of over 60% in size
Summary of the method: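 Luminescence readout of luciferin formed from 10uM Luciferin-H EGE (KM level) by 5 nM CYP2C19 in 50mM KPO4. 60 min NADPH-driven reaction at 37C after 10 min compound preincubation; data scaled to 57uM ketoconazole inhibition.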

Cytochrome P450 3A4 (Homo sapiens), sequence (P08684 whole entry, looked up): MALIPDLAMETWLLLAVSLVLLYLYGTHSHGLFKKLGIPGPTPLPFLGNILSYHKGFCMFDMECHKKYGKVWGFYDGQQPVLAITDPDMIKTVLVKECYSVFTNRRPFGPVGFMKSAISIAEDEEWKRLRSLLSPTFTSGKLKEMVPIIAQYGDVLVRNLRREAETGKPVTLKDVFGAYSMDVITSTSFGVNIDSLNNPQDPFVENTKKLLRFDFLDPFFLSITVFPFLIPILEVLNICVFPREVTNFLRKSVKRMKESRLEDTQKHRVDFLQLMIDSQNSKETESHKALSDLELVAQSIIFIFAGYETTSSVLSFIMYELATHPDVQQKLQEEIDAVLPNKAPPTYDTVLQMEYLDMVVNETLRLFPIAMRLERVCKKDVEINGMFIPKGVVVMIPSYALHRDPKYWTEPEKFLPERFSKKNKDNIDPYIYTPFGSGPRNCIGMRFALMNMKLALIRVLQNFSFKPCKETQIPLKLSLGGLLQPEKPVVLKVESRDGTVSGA
Cytochrome P450 2C9 (Homo sapiens), sequence (P11712 whole entry, looked up): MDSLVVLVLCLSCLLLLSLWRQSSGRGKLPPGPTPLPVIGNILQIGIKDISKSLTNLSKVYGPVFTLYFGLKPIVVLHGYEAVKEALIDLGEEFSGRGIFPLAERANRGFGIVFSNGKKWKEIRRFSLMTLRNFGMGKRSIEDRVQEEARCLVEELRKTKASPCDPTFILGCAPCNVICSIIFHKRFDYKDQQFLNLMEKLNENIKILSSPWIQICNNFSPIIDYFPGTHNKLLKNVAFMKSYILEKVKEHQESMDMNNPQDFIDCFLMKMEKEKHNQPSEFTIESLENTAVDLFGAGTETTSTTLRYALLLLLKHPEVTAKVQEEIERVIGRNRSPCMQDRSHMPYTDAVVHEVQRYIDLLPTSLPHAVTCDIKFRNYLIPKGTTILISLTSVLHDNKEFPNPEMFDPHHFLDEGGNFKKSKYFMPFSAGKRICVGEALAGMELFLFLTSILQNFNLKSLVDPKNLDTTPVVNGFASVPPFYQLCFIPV
Guanine nucleotide-binding protein G(i) subunit alpha-1 (Homo sapiens), sequence (P63096 whole entry, looked up): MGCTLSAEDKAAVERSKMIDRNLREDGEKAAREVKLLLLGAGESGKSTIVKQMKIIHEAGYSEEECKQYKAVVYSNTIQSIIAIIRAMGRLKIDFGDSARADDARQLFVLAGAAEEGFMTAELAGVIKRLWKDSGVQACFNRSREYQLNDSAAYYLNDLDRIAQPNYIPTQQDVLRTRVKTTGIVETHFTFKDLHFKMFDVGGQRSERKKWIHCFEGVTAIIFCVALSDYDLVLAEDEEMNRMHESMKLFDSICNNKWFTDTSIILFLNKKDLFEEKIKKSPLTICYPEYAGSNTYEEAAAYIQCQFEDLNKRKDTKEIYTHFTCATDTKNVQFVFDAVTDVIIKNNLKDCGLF
Cytochrome P450 2D6 (Homo sapiens), sequence (P10635 whole entry, looked up): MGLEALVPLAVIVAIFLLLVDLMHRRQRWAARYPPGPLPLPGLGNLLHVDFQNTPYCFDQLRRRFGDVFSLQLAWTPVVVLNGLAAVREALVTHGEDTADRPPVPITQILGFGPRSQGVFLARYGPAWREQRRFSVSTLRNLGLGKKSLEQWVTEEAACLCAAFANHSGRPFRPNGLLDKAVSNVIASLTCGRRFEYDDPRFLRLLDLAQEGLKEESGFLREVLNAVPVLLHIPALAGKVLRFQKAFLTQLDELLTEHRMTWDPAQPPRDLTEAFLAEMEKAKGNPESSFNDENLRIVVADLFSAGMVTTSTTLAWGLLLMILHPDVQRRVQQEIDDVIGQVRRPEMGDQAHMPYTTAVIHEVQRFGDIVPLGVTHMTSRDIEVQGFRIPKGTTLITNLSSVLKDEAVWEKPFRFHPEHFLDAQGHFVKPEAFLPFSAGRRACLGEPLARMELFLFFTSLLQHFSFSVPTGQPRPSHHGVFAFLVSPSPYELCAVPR
Cytochrome P450 2C19 (Homo sapiens), sequence (P33261 whole entry, looked up): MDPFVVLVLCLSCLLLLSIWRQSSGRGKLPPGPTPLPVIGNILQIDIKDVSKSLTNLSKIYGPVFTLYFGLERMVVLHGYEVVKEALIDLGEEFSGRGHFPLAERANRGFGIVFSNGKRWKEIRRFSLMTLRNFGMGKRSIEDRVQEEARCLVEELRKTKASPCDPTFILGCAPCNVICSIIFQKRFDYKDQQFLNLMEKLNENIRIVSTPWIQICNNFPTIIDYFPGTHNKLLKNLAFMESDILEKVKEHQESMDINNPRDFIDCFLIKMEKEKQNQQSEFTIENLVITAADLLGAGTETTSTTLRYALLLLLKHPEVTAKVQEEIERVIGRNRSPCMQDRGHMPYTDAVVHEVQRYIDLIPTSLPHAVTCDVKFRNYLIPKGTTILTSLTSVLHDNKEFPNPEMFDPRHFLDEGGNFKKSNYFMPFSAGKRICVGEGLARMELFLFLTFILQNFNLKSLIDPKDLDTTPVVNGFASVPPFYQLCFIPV

N[C@@H](Cc1ccc(O)c(O)c1)C(=O)O
inactive: outcome [1] | Potency [2] | outcome [3]

Cc1ccc(S(=O)(=O)N[C@@H](Cc2ccccc2)C(=O)CCl)cc1
inactive: outcome [1]

CC1=NN(c2ccccc2)C(=O)C1
inactive: Potency [4] | Potency [5] | Potency [6] | Potency [7] | Potency [8] | caspase-3 activation [9] -1.22% | caspase-3 activation [10] 1.55% | outcome [11] | Potency [12] | Potency [13] | outcome [14] | Potency [15]

COC(=O)Nc1nc2ccc(C(=O)c3ccccc3)cc2[nH]1
inactive: outcome [16] | outcome [17] | Potency [15]

CCOC(=O)c1ccc(OC(=O)CCCCCN=C(N)N)cc1
inactive: outcome [16]
active: Potency [18] 0.316 µM

Nc1ccc(S(=O)(=O)Nc2ccccn2)cc1
inactive: outcome [17] | Potency [15]

O=c1oc2c(O)c(O)cc3c(=O)oc4c(O)c(O)cc1c4c23
active: Potency [19] 31.6 µM
inactive: outcome [17] | Potency [18] | Potency [15]

Cc1ccnc2c1NC(=O)c1cccnc1N2C1CC1
inactive: Potency [4] | Potency [5] | Potency [6] | Potency [7] | Potency [8] | caspase-3 activation [9] 0.892% | caspase-3 activation [10] -0.521% | outcome [11] | Potency [12] | Potency [13] | outcome [17]

NNC(=O)c1ccncc1
inactive: Potency [4] | Potency [5] | Potency [6] | Potency [7] | Potency [8] | caspase-3 activation [9] 0.877% | caspase-3 activation [10] 0.113% | outcome [11] | Potency [12] | Potency [13] | outcome [14] | Potency [15]

CNS(=O)(=O)Cc1ccc2[nH]cc(CCN(C)C)c2c1
inactive: outcome [17] | Potency [15]

CCc1cc(C(N)=S)ccn1
inactive: Potency [4] | Potency [5] | Potency [6] | Potency [7] | Potency [8] | caspase-3 activation [9] -1.43% | caspase-3 activation [10] -3.96% | outcome [11] | Potency [12] | Potency [13] | Potency [15]

CC(=O)Oc1ccccc1C(=O)Nc1ncc([N+](=O)[O-])s1
inactive: Potency [4] | Potency [5] | Potency [6] | Potency [7] | Potency [8] | caspase-3 activation [9] -3.94% | caspase-3 activation [10] -8.75% | outcome [11]
